This assay concerns HepG2. The assay can be described thus: GSK_TCMDC: Percent inhibition of human HepG2 cell line. Test compounds present at 10uM. It is filed as functional.
For the compound `O=C(O)C(F)(F)F.O=c1ccc2ccc(F)c3c2n1CC3CN1CCC(NCc2ccc(-c3cccc(Cl)c3)nc2)CC1` (stereo not given), the Inhibition (in general, the relative decrease from the control value, in per cent) amounted to 16%.

`Cc1ccc(Oc2ccc(CNc3nc(Nc4cccc(F)c4)nc(Nc4cccc(F)c4)n3)cc2)cc1` returned an Inhibition of 0%. In turn, `CN1CCCCC1CCc1cc(C(=O)Nc2ccc(-c3ccc(O)cc3)cc2)ccc1O` (stereo not given) displayed an Inhibition of 6%.

Regarding `Cc1cc2nc(-c3cc(-c4cccc(NS(C)(=O)=O)c4)cnc3N)[nH]c2cc1C`, the Inhibition is given as 43%. `Cc1nnsc1C(=O)Nc1ccc(-c2cccc(-c3nc4cc(F)ccc4[nH]3)c2)cc1` yielded an Inhibition of 44%. As for `COc1ccc2nc3cc(Cl)ccc3c(NCCN(C)C)c2c1`, the Inhibition is on record as 4%. `CC(C)c1cc(Oc2c(I)cc(CCNCc3ccccc3)cc2I)ccc1O.Cl` had an Inhibition of 42%.

Take `Cc1ccc(N2CCc3c(-c4cc5cccnc5nc4C)cc(C)nc32)c(Cl)c1.O=C(O)C(F)(F)F`: the Inhibition was determined as 0%.

`COc1cc(CN=C(S)NN=C(C)c2ccccn2)cc(OC)c1OC` displayed an Inhibition of 45%. `O=C(NCc1cccc(F)c1)Nc1cccc(-c2ccc(-c3nc4cc(F)ccc4[nH]3)cc2)c1`: the Inhibition stood at 46%. The result for `CC(C)c1cn2c3c(cc(C(=O)N[C@@H](Cc4ccccc4)[C@H](O)CNC4CCCCC4)cc13)N(C)S(=O)(=O)CC2.O=CO` reads 9%; that for `CC(C)CC(=O)N1CCNC[C@@H]1C(=O)NC1CC1.O=C(O)C(F)(F)F`, 0%. The result for `Cc1onc(-c2ccccc2)c1-c1nc(NCCC(c2ccccc2)c2ccccc2)no1` reads 0%; that for `CS(=O)(=O)c1cccc(-c2cnc(N)c3cc(-c4cccc(F)c4)ccc23)c1`, 45%.

In the case of `CCCCCCN1CCCN(Cc2ccc(C(=O)Nc3cccc(CC)c3)cc2)CC1.O=C(O)C(F)(F)F`, the Inhibition is on record as 31%. With `COc1ccc(C=NN=c2cc(C)[nH]c3c(C)cccc23)c2ccccc12`, the Inhibition is given as 3%. On to `CC(c1cccc(Nc2nccc(-c3c(-c4cccc(NC(=O)c5c(F)cccc5F)c4)nn4ccccc34)n2)c1)S(C)(=O)=O` (stereo not given), for which the Inhibition came out at 76%.

Regarding `CCN1CCN(c2ccc(NC(=O)c3cc4c(C)nn(-c5ccccc5)c4s3)cc2C)CC1`, the Inhibition was determined as 32%. For `CCCn1cnc2cc(C(=O)Nc3ccc(-c4cccc(CN(C)C)c4)cc3)ccc2c1=O` the value was 26%. Compound `CCOC(=O)Cn1ccc2c(NCc3ccccc3)nc(C)nc21` yielded an Inhibition of 64%. For `Cc1cc(N/N=C/c2ccccc2[N+](=O)[O-])c2ccccc2n1` the value was 10%. In the case of `Cc1ccccc1C(=O)NC(NC(=S)Nc1ccc([N+](=O)[O-])cc1)C(Cl)(Cl)Cl` (stereo not given), the Inhibition is reported as 0%. The compound `CC(=O)Nc1ccc(S(=O)(=O)N(Cc2cccc(Oc3ccccc3)c2)C2CCN(C/C=C(\C)CCC=C(C)C)CC2)cc1` returned an Inhibition of 22%. Regarding `Cc1cc(C(=O)OCC(N)=O)c(C)n1-c1ccc(F)cc1`, the Inhibition is reported as 0%.

Consider `NC(=O)c1cnc2ccc(-c3cncs3)cc2c1Nc1ccc(F)c(Cl)c1`, for which the Inhibition turned out to be 3%. For `O=C(OCc1ccccn1)c1nc2ccccc2[nH]1` the value was 63%.

With `CCCCCN1CCC(NS(=O)(=O)c2ccc(C(=O)Nc3cccc(C(F)(F)F)c3)cc2)C1.O=C(O)C(F)(F)F` (stereo not given), the Inhibition was determined as 14%. For `COc1ccc(CN2CCC(CNCCc3ccccc3Cl)CC2)cc1.O=C(O)C(F)(F)F` the value was 36%; for `COc1ccc(Cn2c(Nc3cccc(C(F)(F)F)c3)nc3cc(C(=O)NC4CC4)cnc32)cc1Cl`, 0%. With `O=C(/C=C/c1ccc(Cl)c(Cl)c1)NCCCCCCN1CCN(C(=O)Nc2ccc(Cl)c(Cl)c2)CC1`, the Inhibition came to 23%. The compound `Cc1[nH]c(C)c(-c2ccc(-c3ccc(Cl)cc3)nc2)c(=O)c1Cl` yielded an Inhibition of 8%.

In the case of `CC(C)c1ccc(NC(=O)c2ccc(CN3CCCN(Cc4cccc(Cl)c4)CC3)cc2)cc1.O=C(O)C(F)(F)F`, the Inhibition was found to be 45%.

For `COc1cc(NC(=O)CCCCCCCCN2CCN(C)CC2)c2ncccc2c1`, the Inhibition is 8%. For `CCOC(=O)c1ccc(-c2cnoc2-c2cc(CC)c(OC)cc2O)o1` the value was 12%; for `Cc1ccc(NC(=O)NC2CCN(CCCCCNC(=O)/C=C/c3ccc(Cl)c(Cl)c3)CC2)cc1C`, 36%; for `COc1cc(-c2cnc(N)c(-c3nc4ccccc4[nH]3)c2)cc(OC)c1OC.Cl`, 59%. `COc1ccc2ncc(F)c(CCN3C[C@H](CNCc4cc(F)c5c(c4)NC(=O)CO5)[C@H](O)C3)c2n1.Cl` displayed an Inhibition of 3%. `CN1CCCC1CCNC(=O)[C@H](CC1CCCCC1)NC(=O)c1ccc(O)c(-c2ccc(Cl)c(Cl)c2)c1` (stereo not given in full) registered an Inhibition of 0%. For `COc1cccc(NC(=O)Nc2ccc(C)c(-c3ccc(C(=O)Nc4ccncc4)cc3)c2)c1` the value was 45%; for `O=C(/C=C/c1ccc(Cl)c(Cl)c1)NCCCCCN1CCC(NC(=O)Nc2cccc(Cl)c2F)CC1`, 75%.
